Sm TGR block: S. mansoni TGR enzyme inhibition; Q962Y6; AID 485364; actives 3% (n = 360,000); Potency, µM (titrated, usually from 114 µM), inactives show top-dose activity change, negative = inhibition, usual class: inhibitors; purified TGR, DTNB reduction, TNB absorbance 405 nm; also: % is scaled to controls: 0 for no effect and ±100 for the full control effect; nearly all actives have a fitted effect of over 60% in size
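Kinetic colorimetric format: TGR-catalysed, NADPH-driven DTNB reduction monitored via TNB absorbance. Enzyme dispensed at 20 nM; compound exposure 15 min at room temperature before reaction start.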
AMA1-RON2 inh: inhibitors of Plasmodium falciparum AMA1-RON2 interaction | Potency, µM (doses to about 58.2 µM), for inactives: top-dose activity change, negative = inhibition, actives largely listed as inhibitors | actives 0.2% (n = 360,000) | AlphaScreen AMA1-biotinylated RON2 peptide binding;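 also: 0% = vehicle wells and -100% = peptide control; nearly all actives have a fitted effect of over 45% in size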
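AMA1 (3D7) with his tag at 25 nM final met compounds first, then biotinylated RON2 peptide at 25 nM; detection used donor plus acceptor beads, 10 µg/mL apiece, read by AlphaScreen after 30 min at room temperature.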
Pf growth 48h: inhibits P. falciparum growth in the first generation, 48 h; P. falciparum luciferase growth in erythrocytes, 48 h; Potency, µM (series often up to 28.7 µM), for inactives: at the top dose activity change, negative = inhibition, most hits filed as inhibitors; actives 5.9% (n = 310,000); AID 504832; also: % is scaled to controls: 0 for no effect and ±100 for the full control effect
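Compounds are pin-transferred into medium, infected erythrocytes (2% hematocrit, 0.1% parasitemia final) are added, and plates sit one parasite generation at 37 C in 5% CO2. Detection reagent is then added and luminescence measured.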
Pf growth 96h: P. falciparum growth inhibition at 96 hours | P. falciparum luciferase reporter growth, 96 h | Potency, µM (doses to about 28.7 µM), inactives show top-dose activity change, negative = inhibition, most hits filed as inhibitors | actives 6.9% (n = 320,000) | AID 504834; also: % is scaled to controls: 0 for no effect and ±100 for the full control effect
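Parasite growth measured via integrated firefly luciferase reporter in P. falciparum. Infected erythrocytes at 2% hematocrit, 0.05% parasitemia final were treated 96 hours at 37 C under 5% CO2, and luminescence was read.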
NS1 inh: influenza NS1 inhibition; Potency, µM (doses to about 46.1 µM), for the others: at the highest dose activity, positive = more growth; actives 0.4% (n = 270,000); AID 2326; calls by dose curve; also: actives are rising curves; nearly all actives have a fitted effect of over 50% in size
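Growth recovery, yeast-based: influenza A NS1 expressed in S. cerevisiae causes slow growth, and suppressors are detected by OD600. The parent strain without NS1 is used as positive control.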
* hit, by the source's call; ? = inconclusive; . = no result shown; [ ] = dose if it differs, or a comment. Rows were chosen to be rich in hits. Some 11% of all compounds tested hit in one or more screens of this group. Unless noted, calls follow the shape of the dose curve; as a rule, active = well fitted curve in the direction sought with a large enough effect; inconclusive = small, poorly fitted or top-dose-only effect, or another doubt; inactive = no such curve, though single readings can be large; an effect the other way counts as inactive or inconclusive. Potency is read from the fitted curve at half-maximal effect.

SMILES | Sm TGR block | AMA1-RON2 inh | Pf growth 48h | Pf growth 96h | NS1 inh
COc1ccc(-n2c(C)c([N+](=O)[O-])c3ccc(O)c(CN4CCCCC4)c32)cc1 | 11% | -17% | . | . | 0%
CC(C)N(C(=O)COC(=O)CNS(=O)(=O)c1ccccc1F)c1ccccc1 | 4% | -6% | 51% | -14% | .
O=C(Nc1cccc(S(=O)(=O)N2CCCC2)c1)c1cc(S(=O)(=O)N2CCOCC2)ccc1F | 4% | 0% | 9.3µM* | ? | .
CCOC(=O)[C@]12CCCC=C1N(Cc1ccc(Cl)cc1Cl)C(=O)[C@H](CC(=O)NCCc1ccccc1OC)C2 | . | -22% | . | . | .
O=C(N/N=C/c1ccc(Br)s1)c1ccccc1[N+](=O)[O-] | -15% | 5% | 6% | 2% | 1%
Cn1c(=O)c2c(-c3ccc(Br)cc3)n(Cc3ccc(F)cc3)cc2n(C)c1=O | -2% | . | . | . | .
CN(Cc1ccccc1)C(=O)c1ccc(NC(=O)Cc2cccc(NC(=O)C3CCN(C(=O)C4CCC4)CC3)c2)cc1 | -2% | 5% | ? | ? | .
CCOC(=O)c1cc2c(C)n(-c3ccc(N(C)C)cc3)c(C)c2cc(C(=O)OCC)c1=O | -32% | -8% | ? | 3.3µM* | 1%
CCc1cc(=O)oc2c(C)c(OCC(=O)NC3CC(C)(C)NC(C)(C)C3)ccc12 | -6% | 3% | ? | 10µM* | 1%
Cc1cc(N2CCN(c3ccccn3)CC2)n2c(nc3ccccc32)c1C#N | 7% | 7% | 4.7µM* | 1% | -7%
Cc1ccc(C(=O)C[n+]2ccccc2C)cc1[N+](=O)[O-] | 2% | 7% | 22% | ? | -3%
O=[N+]([O-])c1ccc(N2CCCCC2)nc1N1CCCCC1 | 5% | ? | 2.1µM* | 3.3µM* | -10%
COc1ccc(C(=O)Nc2ccc(-c3cn4ccsc4n3)cc2)cc1S(=O)(=O)N1CCOCC1 | -19% | -4% | ? | 0.33µM* | -7%
CCC(c1nnnn1-c1ccc2c(c1)OCCO2)N1CCN(Cc2c(F)cccc2Cl)CC1 (stereo unspecified) | . | -22% | . | . | .
Cc1ccc(Cl)cc1N1CCN(C(=O)Cn2ncc3c([nH]c4ccccc43)c2=O)CC1 | 2% | . | . | . | .
Cc1nc2ncnn2c(C)c1CCC(=O)N1CCCCC1 | -10% | 1% | . | 89% | 0%
COc1ccc2cc3c(N)c(C(=O)NCc4ccco4)sc3nc2c1 | -30% | -23% | -86% | ? | ?
COc1ccccc1CC(=O)Nc1cccc(C(=O)Nc2nccs2)c1 | 8% | 15% | ? | ? | 3%
Oc1ccc(-c2cc(-c3ccc(O)cc3)nc(-c3ccccc3)n2)cc1 | 4% | 6% | 4%[0.00184 µM] | 5.9µM* | 9%
Cc1cc(C)cc(NC(=O)c2ncn(-c3ccccc3)n2)c1 | 2% | . | . | . | .
CCC(C)Sc1nc2c(c(=O)[nH]c(=O)n2C)n1Cc1ccccc1Cl (stereo unspecified) | -2% | -1% | 12µM* | ? | -18%
CCOC(=O)C1(Cc2cccc(OC)c2)CCN(Cc2cc(OC)ccc2OC)CC1 | -3% | -17% | ? | 10µM* | -2%
Cc1ccc(S(=O)(=O)N2CCCCC2)cc1NC(=O)c1ccco1 | . | -1% | . | . | .
O[C@@H](COc1cccc2ccccc12)CN1CCOCC1 | . | . | . | . | -3%
Cc1cc(=O)[nH]c(N/N=C/C=C/c2ccccc2)n1 | -9% | 28% | 7% | ? | .
SMILES | Sm TGR block | AMA1-RON2 inh | Pf growth 48h | Pf growth 96h | NS1 inh
COc1ccc(C(=O)N2CCCC(CCC(=O)NCc3ccccc3F)C2)c(OC)n1 (stereo unspecified) | -4% | 9% | 1% | ? | 3%
Cc1cc(C)cc(NC(=O)CN2C(=O)COc3ccc(S(=O)(=O)Nc4ccccc4)cc32)c1 | 1% | . | . | . | .
COc1ccc(N2CCN(C(=O)CSc3ncnc4c3cnn4-c3ccccc3C)CC2)cc1 | -13% | 0% | 12% | 6.6µM* | -6%
COc1ccc(/C=C(\C#N)C(=O)Nc2cc(S(=O)(=O)N3CCCCC3)ccc2N2CCCCC2)cc1 | -2% | 6% | ? | 8.3µM* | ?
O=C1NC(=NCc2ccccc2)NC1(c1ccccc1)c1ccccc1 | . | -7% | . | . | .
Cn1c(=O)c(=O)n(C)c2cc(S(=O)(=O)CCC(=O)Nc3ccc(F)cc3)ccc21 | ? | -6% | 3% | ? | 10%
Cc1cc(=O)oc2c(CN3CCCCC3)c(O)ccc12 | . | -2% | . | . | .
COc1ccc(CNc2nc3c(c(=O)n(Cc4ccc(Cl)cc4)c(=O)n3C)n2C)cc1 | -4% | -16% | 2.6µM* | ? | 10%
O=C(CN1C(=O)c2ccccc2C1=O)Nc1sc2c(c1C(=O)NCC1CCCO1)CCC2 (stereo unspecified) | 79µM* | 1% | 34% | 102% | -2%
CC(=O)C[C@@H](O)CC(=O)[C@@H]1OC(=O)CCCCC/C=C/Cc2ccccc21 | . | 7% | . | . | .
CC(C)N(C(=S)Nc1cccc(S(=O)(=O)N(C)C)c1)c1ccccc1 | 11µM* | 32% | -1% | 8% | -2%
C[n+]1ccn(CC(=O)c2ccc(Cl)cc2)c1 | -11% | -2% | -29% | 17% | -1%
Cc1c(C(=O)c2ccc(F)cc2F)c2ccccn2c1CCC#N | 35µM* | -21% | -13% | -9% | 4%
Cc1cccc2c1cnn2C(=O)Nc1ccccc1Cl | -9% | -1% | 238% | -7% | 1%
O=C(C[n+]1cc(-c2ccc(Cl)c(Cl)c2)n2c1CCC2)OCc1ccccc1 | 0% | -7% | 0% | 11% | 1%
O=C1c2ccccc2-c2onc3c(Oc4ccccc4)cc(O)c1c23 | 45µM* | . | 96% | . | 9%
Cc1cc2c3c([nH]c2cc1S(=O)(=O)N1CCC2(CC1)OCCO2)CC(C)(C)CC3=O | -9% | 0% | 8.3µM* | ? | 1%
COc1ccc(-n2c(SCCNCCO)nc3sc4c(c3c2=O)CCCC4)cc1 | -16% | 69% | 13µM* | 9.3µM* | 12%
COC(=O)c1ccc(CNC(=O)COC(=O)c2cccs2)cc1 | . | 13% | . | . | .
O=C(CCc1nnc(-c2ccsc2)o1)N1CCc2c(Cl)cccc2C1 | 18% | -5% | 34% | -14% | 0%
CCN(CC)C(=O)c1cccc(NC(=O)c2cc(C3CC3)nc3c2cnn3C(C)C)c1 | -14% | -4% | ? | 5.2µM* | .
CC(=O)N1CCc2c(sc3c2c(=O)n(-c2ccccc2)c(=O)n3CC(=O)NCC2CCCO2)C1 (stereo unspecified) | -5% | 7% | 3% | ? | 5%
COCCNC(=O)CCn1c(=O)c2cc(OC)c(OC)cc2n(CC(=O)Nc2ccccc2OC)c1=O | -7% | . | . | . | .
CCOC(=O)c1cnc(N)nc1C(F)(F)F | 13% | 30% | 38% | -1% | 0%
CCNC(=O)c1ccc(NC(=O)CC2SC(N3CCCCC3)=NC2=O)cc1 (stereo unspecified) | 2% | -10% | 15% | 1% | .
CCC(C)N(C(=O)CSc1nc(C)nc2ccccc12)C1CCS(=O)(=O)C1 (stereo unspecified) | -1% | 6% | ? | 15µM* | .
